Measurements from PubChem BioAssay (NCI).
The panel holds about 83,000 compounds, 20% with a hit somewhere; the sample as a whole holds those more often.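 Values shown are percent growth following 48 h exposure of cells in 96-well plates to a single concentration of compound; below 10 was considered active.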 Unmarked numbers belong to inactive results. Calls of active or inactive are those of the source.

These compounds were tested on MDA-MB-468 breast (assay: NCI-60 one-dose screen, 48 h (100 = growth as untreated, 0 = no growth, -100 = all killed)). Details: 10 µM unless noted.

SMILES	growth
C=CCn1c(SCC(=O)c2ccc(OC)cc2)nnc1-c1ccc(OC)cc1	90.6%
CC[N+](CC)(CCCC(C)[N+]1(Cc2ccccc2)C(C)=CC=C1C)Cc1ccccc1 (stereo not given)	-12.8% (active)
Cn1c(COC(=O)NCCN2CCOCC2)nc2c(N3CCOCC3)nc(-c3ccccc3)nc21	-69.1% (active)
COc1ccc(-c2nc3sc(C)cn3c2/C=C/C(=O)c2cc(OC)c(OC)c(OC)c2)cc1	25.5%
Nc1nc(-c2ccc(Cl)cc2)nc2c1sc(=S)n2-c1ccccc1	27.3%
Cc1csc(/N=C(N)/N=C(\N)c2cccs2)n1	120%
COc1ccc2c(c1)C(=O)c1c-2c(OCCN(C)C)nc2ccccc12	44.8%
Cn1cc(-c2csc(-c3c[nH]c4ccccc34)n2)c2cnccc21	-20.8% (active)
COc1ccc(-c2nnc(COc3ccc(C(=O)/C=C/c4ccco4)cc3)o2)cc1	20.4%
COc1ccc(S(=O)(=O)N2CCCCCC2)cc1NC(=O)c1[nH]c(C)c2c1CCCCC2=O	4% (active)
Cc1c(Cc2ccccc2)c(=O)oc2c(C)c(OCc3n[nH]c(=S)o3)ccc12	77.7%
CC1(C)CC[C@]2(CO)CC[C@]3(C)C(=CC[C@@H]4[C@@]5(C)CC[C@H](NCO)C(C)(C)[C@@H]5CC[C@]43C)[C@@H]2C1	-70.1% (active)
O=C(NCc1ccccc1)c1ccc2c(c1)NC(=O)[C@@H]1CCCN21	103%
CCCCC1COc2cccc3c(SCC(=O)N(C)c4cccc5ccccc45)cc[n+]1c23 (stereo not given)	92.2%
CC1(c2ccccc2)NC(=O)NC1=O (stereo not given)	105%
COC(=O)c1nc(-c2ccc(C)cc2)oc1N1CCOCC1	82.1%
O=C(Cc1ccc(/C=C/C(=O)c2ncc[nH]2)cc1)Nc1cc(F)c(F)c(F)c1	8.95% (active)
O=c1c2cc(F)ccc2sc2c(NCCO)nc3ccccc3c12	80.3%
COc1ccc(/C=N/NC(=O)CSc2nc(-c3cnccn3)cc(-c3cccs3)c2C#N)cc1OC	65.3%
C/C(=N\NC(=O)c1ccc(C(C)(C)C)cc1)c1ccc(O)cc1O	-26.3% (active)

SMILES	growth
COc1cc(O)c2c(c1)/C=C/C[C@H](O)[C@H](O)C(=O)/C=C\C[C@H](C)OC2=O	-24.3% (active)
CC(C)Cn1cnc2c(=O)[nH]c(N)nc21	91.6%
COc1ccc(C(=O)n2nc(/C=C/c3ccc(O)c(OC)c3)cc2/C=C/c2ccc(O)c(OC)c2)cc1	-8.43% (active)
N#Cc1c(-c2ccc(Cl)cc2)n(O)c2ccccc12	-3.01% (active)
FC(F)(F)c1ccc2c(c1)Sc1ccccc1N2	102%
N#Cc1cnc2cc(OC[C@@H](O)CO)c(NC(=O)C3CCCC3)cc2c1Nc1ccc(OCc2cccc(F)c2)c(Cl)c1	-20.9% (active)
O=C(CN1C(=O)CSC1=O)Nc1ccc(C(=O)/C=C/c2cc3ccccc3nc2Cl)cc1	48.7%
CN(C)c1ccc(N=Cc2ccc(N3CCOCC3)cc2)cc1	57.5%
CCOC(=O)c1ccc(NC(=O)CSC(N)=O)cc1	108%
N#Cc1c(-c2cccs2)cc(-c2cnccn2)nc1SCC(=O)N/N=C/c1cccs1	64.6%
CC12CCC3C(CCC4CC(O)CCC43C)C1C/C(=C/O)C(=O)O2 (stereo not given)	108%
Nc1ccc2c(O)cc(S(=O)(=O)O)cc2c1	110%
Cn1c(=O)c2c(nc(Br)n2CCC(=O)Nc2ccc(F)cc2)n(C)c1=O	113%
CCOC(=O)c1c(SC)nn(-c2cc(=O)[nH]c3ccc(Br)cc23)c1N	115%
CCCNS(=O)(=O)c1ccc(Cl)cc1	102%
O=C1NC(=S)N[C@H]1CC(=O)n1cnc2ccccc21	86.3%
O=C1c2cc3c(cc2-c2c1c1ccc(Cl)cc1c(=O)n2CCCNCCO)OCO3	-91.6% (active)
CC1(C)CC[C@]2(C(=O)NCCNCCN)CC[C@]3(C)C(=CC[C@@H]4[C@@]5(C)CCC(=O)C(C)(C)[C@@H]5CC[C@]43C)[C@@H]2C1	-67% (active)
CCN(CC)c1ccc2nc3ccc(N=Nc4ccc(O)cc4)cc3[n+](-c3ccccc3)c2c1	-60.7% (active)
O=S(=O)(NCCCNc1nccc(-c2c(-c3cccc(F)c3)nc3occn23)n1)c1cccc2ccccc12	15.3%
